Measurements published in ChEMBL document CHEMBL4513216, “Probing the Open Global Health Chemical Diversity Library for Multistage-Active Starting Points for Next-Generation Antimalarials” (ACS Infect Dis, 2020).
Among all 68,000 compounds or so, about 2,700 (4%) showed an effect of 50% or more. The list comes from a sample in which strong results are over-represented; it also holds similar structures and randomly drawn compounds.

What follows are compounds tested on Plasmodium berghei (assay: Screen against P. berghei liver stage (PbLuc), transformed with Luciferase, at 2uM). Conditions: tested at 2 uM.
Format: functional, HepG2

Row | SMILES | INHIBITION [%]
1 | CCc1ccc2c(c1)C(CCNC(=O)CSC(F)(F)F)C(=O)N2 (centres undefined) | 26.51
2 | COc1cc(-c2n[nH]c(CC#N)n2)cc(OC)c1OC | 16.72
3 | CC[C@@H]1N(Cc2ccc(OC)cc2)CCC[C@]12CCC(=O)N2CCOC | 25.75
4 | FC(F)(F)c1ccc2nc([C@H]3CCN(C4CCCCC4)C3)[nH]c2c1 | -5.77
5 | Cc1cc(C)nc(N2Cc3cnn(Cc4ccc(F)cc4)c3C2)n1 | -51.41
6 | FC(F)(F)C1CCc2nnc(CNCc3cccs3)n2C1 (centres undefined) | 58.98
7 | O=C(COC1CCCCC1)Nc1ccn(CCc2ccncc2)n1 | 13.99
8 | O=C(CN1CCS(=O)(=O)CC1)Nc1ccc(N2CCCC2)nc1 | -4.89
9 | CCc1nc(C)c(CN2CCOC(Cc3ccccc3Cl)C2)[nH]1 (centres undefined) | -26.78
10 | N#CCCCOc1cccc(CN2CCCC2c2ccc[nH]2)c1 (centres undefined) | -61.99
11 | Cc1cn(CCn2ccnc2-c2sccc2C)nn1 | 59.08
12 | O=C(CO)N1CCCC2(CCC(=O)N(CC3CC3)C2)C1 (centres undefined) | 62.38
13 | O=C(NCC(=O)N1CCN(c2ccccc2)CC1)c1sccc1C1CC1 | -31.42
14 | CN(C)CCNC(=O)CCn1ncc2c(Cl)cccc21 | 19.92
15 | O=C(c1ccno1)N1CCO[C@@H]2CC(COCc3ccccn3)C[C@H]21 (some centres undefined) | 43.24
16 | O=C(NCc1ccccn1)c1cncc(C2CCCN2)n1 (centres undefined) | 20.28
17 | CCN(CC)c1ccc(NC(=O)NC(C)Cn2cccn2)cn1 (centres undefined) | 52.3
18 | CC(C)NS(=O)(=O)c1cc(C(=O)O)cc(-c2ccc3c(c2)OCO3)c1 | -12.67
19 | NC(=O)CN1CCCC1c1ccccc1Br (centres undefined) | -43.18
20 | CC(COc1ccc(F)cc1F)NC(=O)NCCN1CCOCC1 (centres undefined) | -30.55
21 | O=C(NCc1nnc2n1CCCCC2)N1CCc2sccc2C1 | 32.11
22 | CCCN1CCC[C@]2(CCC(=O)N2Cc2ccncc2)[C@H]1CC | 32.59
23 | Cc1cnn(C2CCCN(C(=O)c3ccnc(N(C)C)c3)C2)c1 (centres undefined) | -21.91
24 | COCc1nc(C2CC2)nn1-c1cc(Cl)ccc1OC | 52.98
25 | CNC(=O)CCOC(=O)c1cccc(-n2cccn2)c1 | 55.25
26 | CCCN1CCN(Cc2cn(CCC(N)=O)c3ccccc23)CC1 | 38.62

Row | SMILES | INHIBITION [%]
27 | OCC1CCCN1c1cc(NCCc2ccccn2)ncn1 (centres undefined) | -13.49
28 | CN(C)Cc1nnc(C2CCCN(c3ncccc3F)C2)n1C (centres undefined) | 6.39
29 | O=S(=O)(c1cccnc1)N1C[C@H]2CC[C@@H](C1)N(Cc1ccccn1)C2 | -3.6
30 | CN1C[C@@H](NC(=O)c2ccccc2)C[C@H]1c1nc(-c2cnccn2)no1 | 23.26
31 | CC(C)NC(=O)[C@@H]1C[C@H]2OCC[C@H]2N(Cc2ccc3ccccc3n2)C1 | 9.69
32 | Cc1cc(F)ccc1N1CCC(N2C[C@@H](C)[C@@](C)(O)C2)CC1 | 67.28
33 | O=C(CCc1nc(Cl)n[nH]1)N1CCC2(CCCN(CC3CCC3)C2=O)C1 (centres undefined) | 57.34
34 | CC(C)C(=O)NCC(=O)N(C)C1CCCN(CCc2ccccc2)C1 (centres undefined) | 15.44
35 | Cc1ccccc1C(=O)N1CCC2(CCC(C(=O)NCC3CC3)O2)CC1 (centres undefined) | -28.91
36 | Cn1ccnc1-c1ccc(NCc2cn3c(n2)SCC3)nn1 | -75.92
37 | Cc1noc(C)c1C(=O)NCC(C)N(C)C (centres undefined) | 8.37
38 | COc1cc(C(=O)O)ccc1OCC(=O)NCCc1ccccc1 | 10.1
39 | COCCN1CCC(CNC(=O)C2(c3cc(C)cc(C)c3)CC2)CC1 | 39.72
40 | O=C1[C@@H]2CCN(C3CCOCC3)C[C@@H]2OCCN1Cc1cccnc1 | 4.08
41 | Cc1csc(N2CCCN(C(=O)c3c(C)noc3C)CC2)n1 | 24.65
42 | CCOc1ccc(NC2CCN(C3CC3)C2=O)cn1 (centres undefined) | -13.8
43 | CN1CC2(CCN(C(=O)c3ccc4c(=O)n(C)cnc4c3)CC2)CC1=O | -7.68
44 | Cc1cc(C(C)NC(=O)c2c[nH]c(=O)c(Cl)c2)c(C)o1 (centres undefined) | 25.72
45 | COc1cccc2c1ccn2CCNC(C)=O | -7.17
46 | COc1cccc2c1OCC(CNC(=O)CSc1ccccn1)C2 (centres undefined) | 33.11
47 | Cc1nc(Cn2c(=O)cnc3ccccc32)n(C)n1 | -48.07
48 | CC1CCCN(Cc2cccc(C(=O)Nc3nccs3)c2)C1 (centres undefined) | 63.46
49 | N[C@@H]1CCC[C@@H](Oc2ccc(F)cc2Oc2ccccc2)[C@@H]1O | 61.99
50 | COc1ccc(CNCc2ccnc(N3CCOCC3)c2)cc1OC | 62.13
51 | O=C(NCCc1ccccc1)N1CCC(C2OCCO2)CC1 | 5.92
52 | c1cc(-c2cnccn2)cc(-c2ccn(CCN3CCCCC3)n2)c1 | 11.33

Row | SMILES | INHIBITION [%]
53 | Cc1cnc2c(S(=O)(=O)NCC3CCOC3)cccc2c1 (centres undefined) | 1.61
54 | Cn1ccc(C(=O)NC2CCC23CCN(C(=O)c2ccccn2)CC3)c1 (centres undefined) | 53.29
55 | Fc1cccc(N2CCCC3(CN(Cc4cccnc4)CCO3)C2)c1 (centres undefined) | -18.59
56 | CCn1ccnc1CN1CCN(CC(O)CN2CCOCC2)CC1 (centres undefined) | 38.68
57 | OC1(CN2CCC(Oc3cccnc3)CC2)CNCCOC1 (centres undefined) | 3.58
58 | CNC(=O)CCN(C)c1nc(-c2ccncc2)nc2c1CCNC2 | 24.54
59 | CCOCC(=O)N1C[C@H]2CC[C@@H](C1)N(Cc1ccccn1)C2=O | 37.77
60 | CC(C1CC1)N(CC(=O)NCC(F)(F)F)C1CC1 (centres undefined) | 54.02
61 | CN1C[C@H](O)[C@]2(CCN(Cc3ccc(F)c(F)c3)C2)S1(=O)=O | 6.4
62 | O=C(CCc1cccc(F)c1F)N1CCCC(n2cncn2)C1 (centres undefined) | -19.35
63 | COc1cc(C)ccc1S(=O)(=O)N1CC[C@](C)(O)[C@H](C)C1 | -11.41
64 | O=C(C1CCOCC1)N1CCc2ncc(CN3CCCC3)n2CC1 | -9.48
65 | O=C(NCCc1ccsc1)c1ccoc1 | 52.08
66 | O=C(NC1CC1)[C@@H]1CCO[C@@H]2CCN(CCc3ccccc3)C[C@@H]21 | 8.88
67 | O=C(CN1CCC(C(=O)c2cc(F)ccc2F)CC1)NC1CCCC1 | -21.84
68 | O=C(CCC(=O)N1CCOCC1)NCc1cccnc1-n1cccn1 | -15.37
69 | COCCN(CCOC)C(=O)NC1CCCCC1 | -20.08
70 | O=C(CC1CCCO1)NCc1ccc(Br)cc1F (centres undefined) | -7.89
71 | CCS(=O)(=O)N1CCCCC1c1nc(C(C)C)no1 (centres undefined) | -28.84
72 | CCC(CO)N(Cc1ccccn1)C(=O)c1ccc(C)c(Cl)c1 (centres undefined) | 42.48
73 | CSCC(CCO)NC(=O)Nc1cccc(Br)c1C (centres undefined) | -29.43
74 | Cc1ccc(S(=O)(=O)NC(=O)CCOCc2ccccc2)s1 | 53.13
75 | Fc1ccc(N2CCCN(c3ccc(Cn4ccnc4)cn3)CC2)cc1 | 54.49
76 | CC(C)Nc1cccc(CC2CCN(C)C2)n1 (centres undefined) | -5.42
77 | Cc1csc(CN2CCC(C(=O)O)(n3ccc(-c4ccco4)n3)CC2)n1 | -8.84
78 | Fc1cccnc1O[C@@H]1CN(Cc2ccco2)[C@@H]2CCCO[C@@H]21 | -8.22

Row | SMILES | INHIBITION [%]
79 | CN(CC(=O)Nc1cccnc1)CC1CCCN1c1cccnn1 (centres undefined) | 45.48
80 | CNc1cc(C2CCCN2C(=O)c2ccc3oc(=O)n(C)c3c2)ccn1 (centres undefined) | 11.71
81 | O=C1NCCCCC1NC(=O)N1CCc2ccccc21 (centres undefined) | 50.42
82 | Cc1ccc(SCCN(C)C(=O)c2cn(C3CCC(N)CC3)nn2)cc1 (centres undefined) | 40.47
83 | Cn1cccc1CN1CCC2(CC1)CN(c1ccccc1)C(=O)CO2 | 40.64
84 | OC(CN1CCN(CC2CCCCC2)CC1)c1ccccc1 (centres undefined) | 12.55
85 | Clc1ccccc1CCn1ccnc1-c1cn(C2CCNCC2)nn1 | -30.83
86 | CCc1ncncc1C(=O)N1CCCC(n2nc(C)nc2C)C1 (centres undefined) | -26.85
87 | O=C(CCc1ccc(-c2ccccc2)[nH]1)N1CCCC(n2ccnc2)C1 (centres undefined) | -13.92
88 | CN1CCCCC1CCC(=O)NCCCn1ncc2ccccc21 (centres undefined) | 28.19
89 | COC[C@]12COC[C@H]1CN(C(=O)c1ccc(F)cc1C)C2 | 57.85
90 | NC(=O)C1(CCCc2ccncc2)CCCN1 (centres undefined) | 46.98
91 | CCC(=O)NCC(=O)NCC(C)(C)c1cccc(Br)c1 | 15.2
92 | Cc1ccc(CN2CCN(Cc3ccc(N(C)C)nc3)CC2=O)cc1C | 61.3
93 | COCc1nc(C(=O)N2CCN(Cc3ccsc3)CC2)cs1 | 8.93
94 | Cc1nc2ccc(-n3ncnc3[C@@H]3CCCN3S(C)(=O)=O)cc2s1 | -35.1
95 | CCCS(=O)(=O)N1CCC2(CCC(=O)N(CCc3cccnc3)C2)CC1 | 31.96
96 | COCC(NC(=O)NCc1sccc1C)c1ccco1 (centres undefined) | -6.4
97 | CC(=O)Nc1cc(C2CC2)nn1-c1nc(C)c(C)c(=O)[nH]1 | -8.91
98 | COc1ccc(CNC(C)c2cccc(Br)c2)c(OC)c1OC (centres undefined) | 0.8
99 | C=C(C)COc1cccc(C(=O)N(C)C(C)c2ccncn2)c1 (centres undefined) | 18.88
100 | O=c1cc(C2CCNCC2)nc(CCc2ccccn2)[nH]1 | 15.92
101 | O=C(NCc1nnc2n1CCC2)N(Cc1ccco1)C1CC1 | 17.52
102 | Cc1cc(C)cc(C(=O)Nc2cccc(CN3CCCC3C(N)=O)c2)c1 (centres undefined) | 57.01
103 | CN(C)CC(=O)N1CCOC2(CCCN(c3ncccc3F)C2)C1 (centres undefined) | -15.88
104 | COCCCNC(=O)c1cn(C(C)C)cc2c(=O)[nH]nc1-2 | 15.34
